The campaign covered roughly 3,300 compounds. About 280 (8.5%) were called active. The sample holds actives, similar compounds and a random draw of the others, so the mix is not that of the screen.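 The calls were made as follows: active = mean growth inhibition over the two runs of 50% or more; inactive = mean growth inhibition under 50%.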

A short description of this test: A549 NSCLC cell proliferation inhibitors – ATP luminescence, human non-small cell lung line, primary screen (AID 371).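 Also: compound exposure lasted 72 h before the ATP read; 0% = untreated cell signal and 100% = no luminescence left.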 To be noted: at 10 µM, stronger effect = higher value.
Regarding `COc1cc(C)nc(Oc2ccc(=O)n(C)n2)n1`, the growth inhibition is -3.96% (inactive).

`O=c1cc(-c2ccco2)nc(-c2cccs2)o1`: the growth inhibition is 15% (inactive).

In the case of `CN1CCc2c(C#N)c(N3CCCCC3)nc(N3CCOCC3)c2C1`, the growth inhibition was 3.07% (inactive).

`Cc1cc(=O)n2[nH]cnc2n1`: the growth inhibition is 4.42% (inactive).

On to `O=C(NCCN1CCOCC1)c1cc2n(n1)C(C(F)(F)F)CC(c1ccc(F)cc1)N2` (stereo not given), for which the growth inhibition is 2.7% (inactive).

On to `Cc1ccc2nc(C(F)(F)F)c(C#N)c(N)c2c1`, for which the growth inhibition was 63.8% (active).

`Cc1ccc2[nH]c3c(c2c1)CN(C(=O)CN1CCCc2ccccc21)CC3`: the growth inhibition was 69% (active).

On to `Cn1nnnc1-c1cc(Br)ccc1NC(=O)c1ccccc1`, for which the growth inhibition is 10.8% (inactive).

Regarding `C1CCC(C(CC2CCCCN2)C2CCCCC2)CC1` (stereo not given), the growth inhibition was 91.8% (active).

For `CCN(CC)CCOC(=O)C(c1ccccc1)c1ccccc1`, the growth inhibition was 2.67% (inactive).

As for `COc1cccc2c1C(=O)c1c(O)c3c(c(O)c1C2=O)C[C@@](O)(C(=O)CO)C[C@@H]3O[C@H]1C[C@H](N)[C@H](O)[C@H](C)O1`, the growth inhibition was 82.1% (active).

As for `COC(=O)c1cc(S(=O)(=O)N2CCOCC2)c(N2CCOCC2)cc1N1CCOCC1`, the growth inhibition is 8.19% (inactive).

As for `CCCCOC(=O)CSC1=C(C#N)C(c2ccccc2OC)C(C#N)C(=O)N1` (stereo not given), the growth inhibition is 6.07% (inactive).

As for `COc1ccccc1-c1nn2c(-c3ccco3)nnc2s1`, the growth inhibition was 21.8% (inactive).

For `CCN(CC)CCN1C(=O)C(=O)/C(=C(/O)c2ccc(F)cc2)C1c1ccncc1` (stereo not given), the growth inhibition was -7.83% (inactive).

Take `CC1(C)Cc2c(C#N)c(N3CCOCC3)nc(-c3ccccc3)c2CO1`: the growth inhibition was 13.6% (inactive).

Turning to `OCCNC1=NCCN1`, the growth inhibition was -1.49% (inactive).

`COc1ccc2c(c1OC)C(=O)OC2C1c2c(cc3c(c2OC)OCO3)CCN1C` (stereo not given): the growth inhibition is 23.2% (inactive).

Regarding `N=c1ncn(CC(O)CN2CCOCC2)c2nc(N3CCOCC3)[nH]c12` (stereo not given), the growth inhibition is -5.31% (inactive).

`Cn1c(N2CCN(c3ccccn3)CC2)nc2c1c(=O)n(Cc1ccc(Cl)cc1)c(=O)n2C`: the growth inhibition was 50.6% (active).

For `NC(=O)C1CCN(CCC(=O)Nc2ccc(Br)cc2)CC1`, the growth inhibition was 7.48% (inactive).

For the compound `CC(C)Oc1ccc(Cc2c(O)nc(NCCCN(C)C)[nH]c2=O)cc1`, the growth inhibition is -4.15% (inactive).

With `Cc1cc(-c2cc(-c3ccc(Cl)cc3)nc(N)c2C#N)co1`, the growth inhibition was 30.1% (inactive).

On to `CCCCn1c(O)c(C=NCCCN(C)C)c(=O)[nH]c1=O`, for which the growth inhibition is -0.32% (inactive).

Consider `Cn1c(NCC(O)c2ccccc2)nc2c1c(=O)n(Cc1ccc(Cl)cc1)c(=O)n2C` (stereo not given), for which the growth inhibition was 71.7% (active).

Regarding `N#Cc1nc(COc2ccc(Br)cc2)oc1N1CCCC1`, the growth inhibition is 31.8% (inactive).

As to `COC(=O)CSc1nc(C)c(Oc2ccccc2)c(=O)[nH]1`, the growth inhibition was -3.23% (inactive).

Consider `O=c1c2sc3nc(N4CCOCC4)c4c(c3c2ncn1Cc1ccco1)CCCC4`, for which the growth inhibition was 22.7% (inactive).

For `CC(=O)Oc1ccc2c(C)cc(=O)[nH]c2c1`, the growth inhibition is 10.7% (inactive).

Regarding `COC(=O)c1ccc(Cn2nnc3c(sc4nc(N5CCOCC5)c5c(c43)CCCC5)c2=O)o1`, the growth inhibition is 3.34% (inactive).

Consider `Nc1nnc(-c2cccc(Cl)c2Cl)c(N)n1`, for which the growth inhibition is 14.4% (inactive).

Consider `Cn1c(=O)c2c(nc(NCc3ccco3)n2Cc2ccc(Cl)cc2Cl)n(C)c1=O`, for which the growth inhibition is 0.48% (inactive).

`CCN(CC)c1nc(N2CCOCC2)c(C#N)c2c1CN(C)CC2`: the growth inhibition was 11.1% (inactive).

`OCCNc1nc(-c2ccccc2)c2ccccc2n1`: the growth inhibition was -2.09% (inactive).

`CCSc1nnc(NC(=O)C(C)(C(F)(F)F)C(F)(F)F)s1`: the growth inhibition was 61.8% (active).

Take `COc1cccc(-c2nnc3sc(-c4ccccc4)nn23)c1`: the growth inhibition is 8.34% (inactive).

Regarding `N#Cc1c(SCC(N)=O)nsc1SCc1ccc(Cl)cc1`, the growth inhibition is 23.5% (inactive).

With `Cc1cc(C)n2c3c(c(C#N)c2n1)CC(C)(C)OC3`, the growth inhibition is 5.01% (inactive).

On to `CCOC(=O)C1=C(CSc2nc3c(cc2C#N)CCC3)OC(N)=C(C#N)C1c1ccccc1` (stereo not given), for which the growth inhibition was 21% (inactive).

With `Nc1[nH]nc2nc(NCc3ccccc3)c3c(c12)CCN(Cc1ccccc1)C3`, the growth inhibition is 24.5% (inactive).

On to `Cc1cc(C)n(C(=O)CNC(=O)CCc2ccccc2)n1`, for which the growth inhibition is -2.74% (inactive).

`CC(=O)Oc1cccc2c1C(=O)c1c(OC(C)=O)cc(C(=O)O)cc1C2=O`: the growth inhibition is 57.8% (active).

Consider `Cc1cccc(C)c1OCC(=O)Nc1cccc(-c2nnc(-c3ccccc3)o2)c1`, for which the growth inhibition was 53% (active).

Regarding `Cc1nc2sccn2c(=O)c1CCN1CCC(=C(c2ccc(F)cc2)c2ccc(F)cc2)CC1`, the growth inhibition was 92.5% (active).

In the case of `COC(=O)c1[nH]c2cc(OC)ccc2c1NC(=O)CN1CCC(C(N)=O)CC1`, the growth inhibition is -2.17% (inactive).

For `CCOC(=O)c1oc2cc(O)cc(C)c2c(=O)c1-c1cscn1`, the growth inhibition is 4.18% (inactive).

Regarding `N#CC1=C(N)N(c2ccccc2)C(c2ccccc2)C1(C#N)C#N` (stereo not given), the growth inhibition was 21.4% (inactive).

For the compound `Cn1c(NCc2ccccc2)nc2c1c(=O)n(Cc1ccccc1)c(=O)n2C`, the growth inhibition is 39.1% (inactive).

For the compound `C=CCN(CC=C)c1nc2ccccc2nc1C(C#N)C(=O)OC(C)C` (stereo not given), the growth inhibition is 23.2% (inactive).

On to `Cc1ccccc1NC(=O)NCCc1nc2ccccc2[nH]1`, for which the growth inhibition was -5.83% (inactive).

With `CC1(C)SC2[C@H](NC(=O)C(NC(=O)N3CCNC3=O)c3ccccc3)C(=O)N2C1C(=O)O` (stereo not given in full), the growth inhibition is 3.08% (inactive).

In the case of `Cc1ccccc1COc1ccc(/C(O)=C2/C(=O)C(=O)N(CCCn3ccnc3)C2c2ccco2)cc1` (stereo not given), the growth inhibition is 1.79% (inactive).

For `O=C(CSc1nc2ccccc2c(=O)n1CC1CCCCC1)N1CCOCC1`, the growth inhibition is 19.6% (inactive).

With `Nc1nonc1-c1noc(-c2ccccc2)n1`, the growth inhibition was 8.32% (inactive).

Consider `Cc1nc(-c2coc3cc(OCC(=O)O)ccc3c2=O)cs1`, for which the growth inhibition was 13.4% (inactive).

In the case of `CCOC(=O)C1=C(c2ccccc2)NC(SCC(=O)Nc2ccccc2C)=C(C#N)C1c1ccco1` (stereo not given), the growth inhibition is 38.8% (inactive).

As for `CCCc1cc(C(=O)Cc2ccc(F)cc2)c(O)cc1O`, the growth inhibition was 89.5% (active).

Take `O=C(NCc1cccnc1)/C(=N\O)c1ccccc1`: the growth inhibition is 0.76% (inactive).

With `CC1(C)Cc2c(sc3nc(SCC(=O)NCc4ccco4)n(-c4ccccc4)c(=O)c23)CS1`, the growth inhibition was 22.8% (inactive).

On to `C=CCc1cccc(CNc2nc3ccccc3n2C(C)C)c1O`, for which the growth inhibition is 74.7% (active).

These data come from PubChem BioAssay AID371 (SRMLSC, 2006).
